Nrf2 inh: blocks Nrf2 signaling; A549 ARE-Fluc reporter, luciferase luminescence, 18-24 h; Potency, µM (doses to about 46 µM), without a hit: at the highest dose activity change, negative = inhibition, actives largely listed as inhibitors; hit rate 2.1% among 360,000; AID 504444; note: % is set by controls: 0 for no effect and ±100 for the full control effect; nearly all actives have a fitted effect of over 60% in size
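Concentration-response testing used A549 ARE_Fluc cells at 5000 cells/well. Following an 18-24 h compound incubation, viability was read by fluorescence (Ex 405/Em 525) and luciferase output by luminescence.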
A549 tox-1: A549 cytotoxicity, counter-screen for Nrf2 inhibitors; A549 ARE-Fluc cells, CellTiter-Fluor viability, 18-24 h; Potency, µM (top dose mostly 46 µM), inactives show at the highest dose activity change, negative = cytotoxicity, actives largely listed as inhibitors; hit rate 0.16% among 390,000; AID 504648; note: % is set by controls: 0 for no effect and ±100 for the full control effect
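A549 ARE_Fluc cells in 5% FBS OPTI-MEM were exposed to compounds in concentration-response for 18-24 h at 37 deg C. Viability was read by CellTiter-Fluor fluorescence (Ex 405/Em 525) after 30 min, before the luciferase read.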
Nrf2 activator: activators of Nrf2 (ARE) signaling; hit rate 0.31% among 410,000; Potency, µM (top dose mostly 46.1 µM), without a hit: top-dose activation, hits mostly activators; AREc32 ARE-luciferase reporter (MCF7-derived line), luminescence, 24 h; note: % of control where 0% means no effect; nearly all actives have a fitted effect of over 65% in size
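ARE activation measured as luciferase luminescence (Steady-Glo, 30 min RT) in AREc32_Fluc cells after 24 hr compound exposure at 37 deg C, 5% CO2; cells seeded overnight at 1000/well in OPTI-MEM, 5% FBS.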
Pin1 inh: human Pin1 inhibition. Pin1 FP peptide displacement, HiFluor488, 10 min. Potency, µM (titrated, usually from 115 µM), without a hit: top-dose activity, negative = inhibition, actives largely listed as inhibitors. hit rate 0.009% among 390,000. Q13526; active = well fitted inhibition curve with a large enough effect in the polarisation, with a control signal flat, not every such curve was filed as active; inconclusive = small, poorly fitted or top-dose-only effect, or effect the other way, or a change in a side signal; inactive = no such curve, though single readings can be large or run the other way; the % refers to the polarisation; note: % is set by controls: 0 for no effect and ±100 for the full control effect
Target sequence (Q13526 whole entry, looked up): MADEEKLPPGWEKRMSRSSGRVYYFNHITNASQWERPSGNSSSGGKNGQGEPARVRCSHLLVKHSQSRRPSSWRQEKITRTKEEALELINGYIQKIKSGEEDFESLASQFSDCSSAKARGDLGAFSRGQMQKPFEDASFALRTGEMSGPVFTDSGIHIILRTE
FLuc enzyme inh: blocks purified firefly luciferase in Nrf2 counterscreen; purified firefly luciferase, luminescence inhibition; hit rate 4% among 1,400; Potency, µM (titrated, usually from 57.5 µM), inactives show at the top dose activity change, negative = inhibition, hits mostly inhibitors; shares compounds with Nrf2 inh; AID 720522; note: % is set by controls: 0 for no effect and ±100 for the full control effect; nearly all actives have a fitted effect of over 65% in size
A549 tox-2: counter-screen for Nrf2 inhibitors: cytotoxicity in A549 ARE cells; shares compounds with Nrf2 inh; A549 ARE-Fluc cells, cytotoxicity counterscreen; Potency, µM (series often up to 46.1 µM), for the others: top-dose activity change, negative = cytotoxicity, hits mostly inhibitors; hit rate 2% among 1,400; AID 720523;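 note: cells exposed to compounds for 18 to 24 hours; % is set by controls: 0 for no effect and ±100 for the full control effect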
Nrf2 ARE inh: reduces Nrf2 ARE reporter signal in A549 cells; shares compounds with Nrf2 inh; A549 ARE-firefly luciferase reporter, luminescence; Potency, µM (series often up to 46.1 µM), without a hit: top-dose activity change, negative = inhibition, hits mostly inhibitors; hit rate 74% among 1,400; note: % is set by controls: 0 for no effect and ±100 for the full control effect; nearly all actives have a fitted effect of over 65% in size
The depositor's hits bear a star; ? = inconclusive; . = no result given. A selection: hits, their analogues and other compounds. The true share with any hit is near 2.2%. Unless noted, calls come from the whole dose curve; as a rule, active = well fitted curve in the direction sought with a large enough effect; inconclusive = small, poorly fitted or top-dose-only effect, or another doubt; inactive = no such curve, though single readings can be large; an effect the other way counts as inactive or inconclusive. Potency is the fitted concentration of half-maximal effect.

SMILES	Nrf2 inh	A549 tox-1	Nrf2 activator	Pin1 inh	FLuc enzyme inh	A549 tox-2	Nrf2 ARE inh
O=C1NC2C(O)C(O)C(O)C(O)C2c2cc3c(c(O)c21)OCO3 (centres undefined)	0.92µM*	1.16µM*	-2.3%	-11.2%	2.9%	?	1.3µM*
N#CC(C#N)=Cc1ccc(O)c(O)c1	-22.9%	-0.3%	0.5%	5.7%	.	.	.
Cc1c(-c2ccc(Br)cc2)c(=O)oc2ccc(OC(=O)N3CCOCC3)cc12	.	?	6.0%	-1.3%	.	.	.
O=C(CSc1nc(-c2cccs2)nc2cc(=O)[nH]n12)Nc1ccc(F)cc1	12.1%	-6.2%	?	1.1%	.	.	.
O=C(COc1ccc(S(=O)(=O)N2CCOCC2)cc1)N1CCN(Cc2ccc3c(c2)OCO3)CC1	?	-7.0%	-0.1%	-1.6%	.	.	.
C[C@H]1O[C@@H](OC2CC[C@]3(C=O)[C@H]4CC[C@]5(C)[C@@H](C6=CC(=O)OC6)CC[C@]5(O)[C@@H]4CC[C@]3(O)C2)CC2OC(C)(C)OC21 (some centres undefined)	0.164µM*	?	-3.5%	3.9%	-0.8%	?	0.0651µM*
O=C1NC2C(=CC(O)C(O)C2O)c2cc3c(c(O)c21)OCO3 (centres undefined)	0.259µM*	?	-2.2%	-13.3%	0.8%	?	.
COc1cccc(C(=O)c2cn(CC(=O)Nc3cc(Cl)c(OC)cc3OC)c3nc(C)ccc3c2=O)c1	6.5%	-1.3%	0.0%	?	.	.	.
Cc1cc2c(cc1C)-n1c(-c3ccccc3)c3c(=O)n(C)c(=O)n(C)c3c1C(c1ccco1)N2 (centres undefined)	?	0.0%	0.3%	7.4%	.	.	.
COC(=O)[C@]12OC[C@]34C([C@@H](O)[C@@H]1O)[C@]1(C)CC(=O)C(O)=C(C)[C@@H]1C[C@H]3OC(=O)[C@H](O)[C@@H]24 (some centres undefined)	1.3µM*	?	-2.8%	1.4%	-0.6%	?	1.46µM*
C[C@]12CC[C@H]3C(=CCc4cc(O)ccc43)[C@@H]1CCC2=O	?	-0.9%	4.7%	-3.6%	.	.	.
COc1ccc(C[C@H]2NC[C@H](O)[C@H]2OC(C)=O)cc1	0.116µM*	?	-1.3%	3.1%	-18.0%	0.7%	7.31µM*
Cc1ccc(-n2c(/C=C\c3ccc(F)c(F)c3)nc3ccccc3c2=O)c(C)c1	.	-1.2%	-0.3%	2.7%	.	.	.
COc1ccc(CCNC2CCCCC2)cc1	-6.1%	-10.4%	-0.8%	-3.5%	.	.	.
CCN(CC)C(=O)c1ccc(NC(=O)c2cccc(S(=O)(=O)N3CCN(Cc4ccccc4)CC3)c2)cc1	2.06µM*	?	-0.2%	8.7%	0.1%	-7.5%	8.2µM*
CC1OC(OC2C=C3CCC4C(CCC5(C)C(c6ccc(=O)oc6)CCC45O)C3(C)CC2)C(O)C(OC2OC(CO)C(O)C(O)C2O)C1O (centres undefined)	0.0731µM*	?	-2.3%	-4.0%	1.7%	?	0.0082µM*
C[C@H]1C[C@@H](C)C(=O)[C@@H]([C@H](O)CC2CC(=O)NC(=O)C2)C1	0.411µM*	?	-2.1%	-6.9%	0.1%	-27.2%	13µM*
CCCCNS(=O)(=O)c1ccc(OCC(=O)N2CCN(Cc3ccc4c(c3)OCO4)CC2)cc1	4.61µM*	?	-0.5%	-0.7%	3.7%	-4.0%	?
COc1ccccc1N=c1scc(-c2ccc(S(=O)(=O)N3CCCC3)cc2)n1C	3.66µM*	-17.3%	-0.8%	3.0%	1.0%	-25.7%	6.51µM*
COC(=O)C1=C(c2ccc(F)cc2OCc2ccccc2)C[C@@H]2CC[C@H]1N2C(=O)NCc1cccc(F)c1	?	-17.8%	-0.2%	2.8%	.	.	.
CC(C)(C)c1cc(C=C(C#N)C#N)cc(C(C)(C)C)c1O	0.651µM*	?	0.1%	6.5%	-2.6%	?	1.3µM*
COC(=O)C1=C(c2ccc(OCc3ccccc3)cc2)C[C@@H]2CC[C@H]1N2C(=O)NCc1cccc(C(F)(F)F)c1	?	-13.0%	5.0%	16.0%	.	.	.
COC(=O)C1=C(c2ccc(F)cc2OCc2ccccc2)C[C@@H]2CC[C@H]1N2C(=O)NCc1ccccc1OC	?	-15.2%	5.7%	5.2%	.	.	.
CCOc1ccc(S(=O)(=O)N(CC(=O)NCCc2ccc(OC)c(OC)c2)c2ccccc2)cc1	?	-11.1%	0.1%	-3.3%	.	.	.

From PubChem
